Source: PubChem BioAssay (NCATS)
Results filed as inconclusive are left out. Activity calls are given as the source filed them. Unless noted, the call rests on the fitted dose curve.

Experiments:
[1] = qHTS for Inhibitors of the Functional Ribonucleoprotein Complex (vRNP) of Lassa (LASV) Arenavirus: LASV Primary Screen - GLuc reporter signal (AID 1347082; calls by dose curve; tested in HEK293 reporter line; further: nearly all actives have a fitted effect of over 60% in size; on activity change, negative = inhibition: series mostly up to about 57 µM)
[2] = qHTS for Inhibitors of the Functional Ribonucleoprotein Complex (vRNP) of Lassa (LASV) Arenavirus: Viability assay - alamar blue signal for LASV Primary Screen (AID 1347083; calls by dose curve; tested in HEK293 reporter line; further: nearly all actives have a fitted effect of over 80% in size; on activity change, negative = reduced viability: series mostly up to about 57 µM)
[3] = qHTS for Inhibitors of the Functional Ribonucleoprotein Complex (vRNP) of Lymphocytic Choriomeningitis Arenaviruses (LCMV): Viability assay - alamar blue signal for LCMV Primary Screen (AID 1347085; calls by dose curve; tested in HEK293 reporter line; further: nearly all actives have a fitted effect of over 80% in size; on activity change, negative = lower viability: series mostly up to about 57 µM)
[4] = molecular target: Nucleoprotein (Lymphocytic choriomeningitis virus (strain Armstrong)) (UniProt P09992); assay: qHTS for Inhibitors of the Functional Ribonucleoprotein Complex (vRNP) of Lymphocytic Choriomeningitis Arenaviruses (LCMV): LCMV Primary Screen - GLuc reporter signal (AID 1347086); further: nearly all actives have a fitted effect of over 70% in size; on activity change, negative = inhibition: series mostly up to about 57 µM
Chain of Nucleoprotein (Lymphocytic choriomeningitis virus (strain Armstrong)) (P09992 whole entry, looked up): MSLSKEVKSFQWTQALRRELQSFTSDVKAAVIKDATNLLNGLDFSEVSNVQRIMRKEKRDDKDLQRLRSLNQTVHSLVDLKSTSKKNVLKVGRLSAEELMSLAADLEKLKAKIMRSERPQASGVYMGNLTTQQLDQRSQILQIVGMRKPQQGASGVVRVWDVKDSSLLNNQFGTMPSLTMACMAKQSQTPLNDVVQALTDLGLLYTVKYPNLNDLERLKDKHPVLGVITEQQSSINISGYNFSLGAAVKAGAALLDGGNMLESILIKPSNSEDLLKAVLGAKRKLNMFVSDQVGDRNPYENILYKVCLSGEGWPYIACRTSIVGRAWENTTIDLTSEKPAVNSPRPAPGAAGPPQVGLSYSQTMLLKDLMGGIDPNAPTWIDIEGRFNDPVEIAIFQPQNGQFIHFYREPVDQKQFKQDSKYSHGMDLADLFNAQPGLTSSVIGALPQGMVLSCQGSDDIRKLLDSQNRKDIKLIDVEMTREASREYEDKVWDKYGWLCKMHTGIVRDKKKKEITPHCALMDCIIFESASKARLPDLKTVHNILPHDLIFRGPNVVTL
On the % scale 0 is the no-effect control and ±100 the full control effect; potency means the concentration at half of the fitted maximal effect.

O=C1c2ccccc2C(=O)c2c(O)ccc(O)c21
inactive: Potency [1] | Potency [2] | Potency [3] | Potency [4]

O=C(/C=C/c1ccc(O)c(O)c1)O[C@@H]1C[C@](O)(C(=O)O)C[C@@H](O)[C@H]1O
inactive: Potency [1] | Potency [2] | Potency [3] | Potency [4]

O=C1c2c(O)cc(O)cc2O[C@H](c2cc(O)c(O)c(O)c2)[C@H]1O
inactive: Potency [1] | Potency [2] | Potency [3] | Potency [4]

C[C@@H](O)CCCCn1c(=O)c2c(ncn2C)n(C)c1=O
inactive: Potency [1] | Potency [2] | Potency [3] | Potency [4]

CC(C)=CCCC(C)CC(=O)O (stereo not given)
inactive: Potency [1] | Potency [2] | Potency [3] | Potency [4]

CCCCCC(=O)OCC
inactive: Potency [1] | Potency [2] | Potency [3] | Potency [4]

O=c1[nH]c(=O)c2ncn(C3OC(CO)C(O)C3O)c2[nH]1 (stereo not given)
inactive: Potency [1] | Potency [2] | Potency [3] | Potency [4]

CC1=CCCC(C)(C)C12CCC(C)O2 (stereo not given)
inactive: Potency [1] | Potency [2] | Potency [3] | Potency [4]

COc1cc2c(cc1OC)[C@H]1C(=O)c3ccc4c(c3O[C@H]1CO2)C[C@@H](C(C)(C)O)O4
inactive: Potency [1] | Potency [2] | Potency [3] | Potency [4]

C[C@@H](C[C@@H](O)[C@H](O)C(C)(C)O)[C@@H]1CC[C@]2(C)C3=CC[C@H]4C(C)(C)C(=O)CC[C@]4(C)[C@H]3CC[C@@]12C
inactive: Potency [1] | Potency [2] | Potency [3] | Potency [4]

C#C[C@]1(O)CC[C@H]2[C@@H]3CCC4=Cc5oncc5CC4(C)[C@H]3CCC21C (stereo not given in full)
inactive: Potency [1] | Potency [2] | Potency [3] | Potency [4]

Cc1nc(Nc2n[nH]c3c2CN(C(=O)N[C@H](CN(C)C)c2ccccc2)C3(C)C)c2sccc2n1
active: Potency [1] 7.69 µM | Potency [2] 0.193 µM | Potency [3] 0.0968 µM | Potency [4] 8.63 µM

COC(=O)C1(Cc2ccc(O)c(CC3OC3(C)C)c2)OC(=O)C(O)=C1c1ccc(O)cc1 (stereo not given)
inactive: Potency [1] | Potency [2] | Potency [3] | Potency [4]

c1ccc(-c2ccncc2)cc1
inactive: Potency [1] | Potency [2] | Potency [3] | Potency [4]

C[C@H]1C[C@@H]2[C@@H]([C@@H](O)C[C@@]3(C)[C@H]2CC[C@]3(O)C(=O)CO)[C@@]2(C)C=CC(=O)C=C12
inactive: Potency [1] | Potency [2] | Potency [3] | Potency [4]

COC(=O)c1cc(O)cc(OC)c1C(=O)c1c(O)cc(C)cc1O
inactive: Potency [1] | Potency [2] | Potency [3] | Potency [4]

Cc1cc2c(c(C)c1CCO)C(=O)[C@H](C)C2
inactive: Potency [1] | Potency [2] | Potency [3] | Potency [4]

CN1CCN(Cc2ccc(NC(=O)Nc3ccc(Oc4cc(NC(=O)C5CC5)ncn4)cc3)cc2C(F)(F)F)CC1
active: Potency [1] 2.43 µM | Potency [2] 1.53 µM | Potency [3] 0.968 µM | Potency [4] 1.72 µM

CC1(C)Oc2cc3oc(=O)ccc3cc2C[C@@H]1O
inactive: Potency [1] | Potency [2] | Potency [3] | Potency [4]

CC1=CC(=O)[C@H]2C[C@@H]1C2(C)C
inactive: Potency [1] | Potency [2] | Potency [3] | Potency [4]

OC(CC(O)c1ccccc1)c1ccccc1 (stereo not given)
inactive: Potency [1] | Potency [2] | Potency [3] | Potency [4]

CCCCCCCCC1OC1CCCCCCCC(=O)O (stereo not given)
inactive: Potency [1] | Potency [2] | Potency [3] | Potency [4]

CC1(C)C2CC[C@]3(C)C(CC=C4[C@@H]5C[C@@](C)(CO)[C@@H]6C[C@@]5(CC[C@]43C)C(=O)O6)[C@@]2(C)CC[C@@H]1O (stereo not given in full)
inactive: Potency [1] | Potency [2] | Potency [3] | Potency [4]

CSc1c(Cl)c(Cl)c(Cl)c(Cl)c1Cl
inactive: Potency [1] | Potency [2] | Potency [3] | Potency [4]

O=C1/C(=C\c2ccc(O)c(O)c2)Oc2c1ccc(O[C@@H]1O[C@H](CO)[C@@H](O)[C@H](O)[C@H]1O)c2O
inactive: Potency [1] | Potency [2] | Potency [3] | Potency [4]

O=C1CCCC2[C@@H]3CCC[N@+]4([O-])CCC[C@H](CN12)C34 (stereo not given in full)
inactive: Potency [1] | Potency [2] | Potency [3] | Potency [4]

O=C(c1ccc(F)cc1)N1CCC[C@H](c2nc(-c3ccc(F)cc3)no2)C1
inactive: Potency [1] | Potency [2] | Potency [3] | Potency [4]

CC(=O)O[C@H](COc1c2ccoc2cc2oc(=O)ccc12)C(C)(C)O
inactive: Potency [1] | Potency [2] | Potency [3] | Potency [4]

CC(C)(O)c1ccc2c(c1)CCC1C(C)(C(=O)O)CCCC21C (stereo not given)
inactive: Potency [1] | Potency [2] | Potency [3] | Potency [4]

CC(C)=C[C@H]1C[C@H](C)[C@H]2CC[C@H](C)c3c(O[C@@H]4OC[C@@H](O)[C@H](O)C4O)c(O)c(C)c1c32 (stereo not given in full)
inactive: Potency [1] | Potency [2] | Potency [3] | Potency [4]

CC[C@H](C)/C=C(C)/C=C/C(=O)Cc1cc(O)c(C)c(O)c1C=O
inactive: Potency [1] | Potency [2] | Potency [3] | Potency [4]

NC1(C(=O)N[C@@H](CCO)c2ccc(Cl)cc2)CCN(c2ncnc3[nH]ccc23)CC1
active: Potency [1] 0.968 µM | Potency [2] 0.385 µM | Potency [3] 0.611 µM | Potency [4] 1.72 µM

CC1C(=O)OC2C1CCC1(C)CCC(=O)C(C)C21 (stereo not given)
inactive: Potency [1] | Potency [2] | Potency [3] | Potency [4]

CC(=O)O[C@H]1CC[C@@]2(C)[C@H](C1)C(=O)C[C@H]1[C@@H]3CC[C@@H]4[C@@H](CN5C[C@@H](C)CC[C@H]5[C@@]4(C)O)[C@@H]3C[C@@H]12
inactive: Potency [1] | Potency [2] | Potency [3] | Potency [4]

CCC(=O)O[C@]1(C(=O)CO)CC[C@H]2[C@@H]3CCC4=CC(=O)CC[C@]4(C)[C@@H]3CC[C@@]21C
inactive: Potency [1] | Potency [2] | Potency [3] | Potency [4]

C/C(=C\COc1ccc2ccc(=O)oc2c1)CC[C@@H](O)C(C)(C)O
inactive: Potency [1] | Potency [2] | Potency [3] | Potency [4]

CCCCCCOC(=O)c1ccccc1
inactive: Potency [1] | Potency [2] | Potency [3] | Potency [4]

CC1(C)O[C@H]2C[C@@H]3[C@H]4CCC5=CC(=O)C=C[C@]5(C)[C@@]4(F)[C@@H](O)C[C@]3(C)[C@]2(C(=O)CO)O1
inactive: Potency [1] | Potency [2] | Potency [3] | Potency [4]

C=C(C)[C@]12C[C@@H](C)[C@@]34O[C@](Cc5ccccc5)(O[C@@H]1[C@@H]3C=C(COC(=O)Cc1ccc(O)c(OC)c1)C[C@]1(O)C(=O)C(C)=C[C@@H]41)O2
inactive: Potency [1] | Potency [2] | Potency [3] | Potency [4]

C=CC(C)(CCC=C(C)C)OC(=O)CC (stereo not given)
inactive: Potency [1] | Potency [2] | Potency [3] | Potency [4]

CC(=O)c1ccc(-c2cccs2)s1
inactive: Potency [1] | Potency [2] | Potency [3] | Potency [4]

O=C(Nc1cc2cc[nH]c2cn1)c1ccccc1
inactive: Potency [1] | Potency [2] | Potency [3] | Potency [4]

CC12CCC(=O)C=C1CCC1C2CCC2(C)C(C(=O)CO)CC(O)C12 (stereo not given)
inactive: Potency [1] | Potency [2] | Potency [3] | Potency [4]

C[C@]12CCC3C(CC[C@H]4C[C@@H](O)CC[C@]34C)C1C[C@@H](O)C2=O (stereo not given in full)
inactive: Potency [1] | Potency [2] | Potency [3] | Potency [4]

COc1ccc(CCNC(=O)/C=C\c2ccccc2)cc1OC
inactive: Potency [1] | Potency [2] | Potency [3] | Potency [4]

ClC1=C(Cl)[C@]2(Cl)[C@@H]3[C@@H](Cl)[C@H]4O[C@H]4[C@@H]3C1(Cl)C2(Cl)Cl
inactive: Potency [1] | Potency [2] | Potency [3] | Potency [4]

O=C(O)COc1ccc(Cl)cc1CO
inactive: Potency [1] | Potency [2] | Potency [3] | Potency [4]

Cc1c(O[C@@H]2O[C@H](CO)[C@@H](O)[C@H](O)[C@H]2O)c(CO)c(O[C@@H]2O[C@H](CO)[C@@H](O)[C@H](O)[C@H]2O)c2c1O[C@@H](c1ccccc1)C[C@@H]2O
inactive: Potency [1] | Potency [2] | Potency [3] | Potency [4]

CC[C@@H](C)[C@@H](O)[C@H](C)C(=O)[C@H](C)/C=C(\C)C[C@H](C)[C@@H]1OC(=O)[C@H]1CC
inactive: Potency [1] | Potency [2] | Potency [3] | Potency [4]

COC(=O)C1=COC(O[C@H]2OC(CO)[C@H](O)C(O)C2O)[C@H]2C1C(=O)C[C@@H]2C (stereo not given in full)
inactive: Potency [1] | Potency [2] | Potency [3] | Potency [4]

O=C1Nc2ccc(Cl)cc2C(C#CC2CC2)(C(F)(F)F)O1 (stereo not given)
inactive: Potency [1] | Potency [2] | Potency [3] | Potency [4]

O=c1oc(-c2ccc(O)c(O)c2)cc2cccc(O)c12
inactive: Potency [1] | Potency [2] | Potency [3] | Potency [4]

O=C(O)/C=C/c1ccc2c(c1)OCO2
inactive: Potency [1] | Potency [2] | Potency [3] | Potency [4]

COc1cc2c(c(OC)c1OC)-c1c(cc3c(c1OC)OCO3)CC(C)C(C)(O)C2OC(=O)c1ccccc1 (stereo not given)
inactive: Potency [1] | Potency [2] | Potency [3] | Potency [4]

CCCCC/C=C\C=C\C(=O)OCC
inactive: Potency [1] | Potency [2] | Potency [3] | Potency [4]

COC(=O)C1=CO[C@@H](C)[C@@H]2CN3CC[C@@]4(C(=O)Nc5ccccc54)[C@@H]3C[C@H]12
inactive: Potency [1] | Potency [2] | Potency [3] | Potency [4]

C[C@@]12CC[C@H]3OC(=O)C=C3C1CC[C@@]13CC(CCC12)[C@](CO)(O[C@H]1O[C@H](CO)[C@@H](O)[C@H](O)[C@H]1O)C3 (stereo not given in full)
inactive: Potency [1] | Potency [2] | Potency [3] | Potency [4]

CCCCC/C=C\C/C=C\C/C=C\C=C\C(O)CCCC(=O)O (stereo not given)
inactive: activity change, negative = inhibition [1] -8.78% [at 0.757 µM] | activity change, negative = reduced viability [2] 7.65% [at 0.757 µM] | activity change, negative = lower viability [3] 16.2% [at 0.757 µM] | activity change, negative = inhibition [4] -6.07% [at 0.757 µM]

CC(=O)OC/C=C/c1ccccc1
inactive: Potency [1] | Potency [2] | Potency [3] | Potency [4]

CCC(C)SSC(C)CC (stereo not given)
inactive: Potency [1] | Potency [2] | Potency [3] | Potency [4]
